According to PubChem BioAssay:
Activity calls are given as the source filed them.

Experiments:
[1] = binders of probe aFSTL3 on microarray, primary screen, stem cell growth factor project, biochemical, small-molecule microarray, fluorescence 635/667 (AID 1064); conditions: higher = more signal;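 also: measures binding of the biotinylated anti-FSTL3 antibody to printed compounds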
[2] = binders from COS7 lysate, DM2A8 probe, primary screen, torsin A project, cell lysate, small-molecule microarray, fluorescence 635/667 (AID 1065); conditions: higher = more signal, COS7 lysate expressing mutant human TOR1A
[3] = binders of probe aFGF2 on microarray, primary screen, stem cell growth factor project, biochemical, small-molecule microarray, fluorescence 635/667 (AID 1067); conditions: higher = more signal;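 also: measures binding of biotinylated aFGF2 protein to printed compounds on slides; z-score merges feature fluorescence and signal-to-noise across triplicate slides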
[4] = binders of probe aFGF10 on microarray, primary screen, stem cell growth factor project, biochemical, small-molecule microarray, fluorescence 635/667 (AID 1071); conditions: higher = more signal;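 also: score merges 667 nm spot intensity and signal to noise from triplicate slides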
[5] = biological target: Neurogenic locus notch homolog protein 2 (Homo sapiens) (UniProt Q04721); experiment: Notch2 binders on small-molecule microarrays, primary screen, biochemical, small-molecule microarray, 635 nm fluorescence, stem cell growth factors (AID 1073); conditions: Notch2 binding, higher = more signal
Sequence of Neurogenic locus notch homolog protein 2 (Homo sapiens) (Q04721 whole entry, looked up, canonical isoform): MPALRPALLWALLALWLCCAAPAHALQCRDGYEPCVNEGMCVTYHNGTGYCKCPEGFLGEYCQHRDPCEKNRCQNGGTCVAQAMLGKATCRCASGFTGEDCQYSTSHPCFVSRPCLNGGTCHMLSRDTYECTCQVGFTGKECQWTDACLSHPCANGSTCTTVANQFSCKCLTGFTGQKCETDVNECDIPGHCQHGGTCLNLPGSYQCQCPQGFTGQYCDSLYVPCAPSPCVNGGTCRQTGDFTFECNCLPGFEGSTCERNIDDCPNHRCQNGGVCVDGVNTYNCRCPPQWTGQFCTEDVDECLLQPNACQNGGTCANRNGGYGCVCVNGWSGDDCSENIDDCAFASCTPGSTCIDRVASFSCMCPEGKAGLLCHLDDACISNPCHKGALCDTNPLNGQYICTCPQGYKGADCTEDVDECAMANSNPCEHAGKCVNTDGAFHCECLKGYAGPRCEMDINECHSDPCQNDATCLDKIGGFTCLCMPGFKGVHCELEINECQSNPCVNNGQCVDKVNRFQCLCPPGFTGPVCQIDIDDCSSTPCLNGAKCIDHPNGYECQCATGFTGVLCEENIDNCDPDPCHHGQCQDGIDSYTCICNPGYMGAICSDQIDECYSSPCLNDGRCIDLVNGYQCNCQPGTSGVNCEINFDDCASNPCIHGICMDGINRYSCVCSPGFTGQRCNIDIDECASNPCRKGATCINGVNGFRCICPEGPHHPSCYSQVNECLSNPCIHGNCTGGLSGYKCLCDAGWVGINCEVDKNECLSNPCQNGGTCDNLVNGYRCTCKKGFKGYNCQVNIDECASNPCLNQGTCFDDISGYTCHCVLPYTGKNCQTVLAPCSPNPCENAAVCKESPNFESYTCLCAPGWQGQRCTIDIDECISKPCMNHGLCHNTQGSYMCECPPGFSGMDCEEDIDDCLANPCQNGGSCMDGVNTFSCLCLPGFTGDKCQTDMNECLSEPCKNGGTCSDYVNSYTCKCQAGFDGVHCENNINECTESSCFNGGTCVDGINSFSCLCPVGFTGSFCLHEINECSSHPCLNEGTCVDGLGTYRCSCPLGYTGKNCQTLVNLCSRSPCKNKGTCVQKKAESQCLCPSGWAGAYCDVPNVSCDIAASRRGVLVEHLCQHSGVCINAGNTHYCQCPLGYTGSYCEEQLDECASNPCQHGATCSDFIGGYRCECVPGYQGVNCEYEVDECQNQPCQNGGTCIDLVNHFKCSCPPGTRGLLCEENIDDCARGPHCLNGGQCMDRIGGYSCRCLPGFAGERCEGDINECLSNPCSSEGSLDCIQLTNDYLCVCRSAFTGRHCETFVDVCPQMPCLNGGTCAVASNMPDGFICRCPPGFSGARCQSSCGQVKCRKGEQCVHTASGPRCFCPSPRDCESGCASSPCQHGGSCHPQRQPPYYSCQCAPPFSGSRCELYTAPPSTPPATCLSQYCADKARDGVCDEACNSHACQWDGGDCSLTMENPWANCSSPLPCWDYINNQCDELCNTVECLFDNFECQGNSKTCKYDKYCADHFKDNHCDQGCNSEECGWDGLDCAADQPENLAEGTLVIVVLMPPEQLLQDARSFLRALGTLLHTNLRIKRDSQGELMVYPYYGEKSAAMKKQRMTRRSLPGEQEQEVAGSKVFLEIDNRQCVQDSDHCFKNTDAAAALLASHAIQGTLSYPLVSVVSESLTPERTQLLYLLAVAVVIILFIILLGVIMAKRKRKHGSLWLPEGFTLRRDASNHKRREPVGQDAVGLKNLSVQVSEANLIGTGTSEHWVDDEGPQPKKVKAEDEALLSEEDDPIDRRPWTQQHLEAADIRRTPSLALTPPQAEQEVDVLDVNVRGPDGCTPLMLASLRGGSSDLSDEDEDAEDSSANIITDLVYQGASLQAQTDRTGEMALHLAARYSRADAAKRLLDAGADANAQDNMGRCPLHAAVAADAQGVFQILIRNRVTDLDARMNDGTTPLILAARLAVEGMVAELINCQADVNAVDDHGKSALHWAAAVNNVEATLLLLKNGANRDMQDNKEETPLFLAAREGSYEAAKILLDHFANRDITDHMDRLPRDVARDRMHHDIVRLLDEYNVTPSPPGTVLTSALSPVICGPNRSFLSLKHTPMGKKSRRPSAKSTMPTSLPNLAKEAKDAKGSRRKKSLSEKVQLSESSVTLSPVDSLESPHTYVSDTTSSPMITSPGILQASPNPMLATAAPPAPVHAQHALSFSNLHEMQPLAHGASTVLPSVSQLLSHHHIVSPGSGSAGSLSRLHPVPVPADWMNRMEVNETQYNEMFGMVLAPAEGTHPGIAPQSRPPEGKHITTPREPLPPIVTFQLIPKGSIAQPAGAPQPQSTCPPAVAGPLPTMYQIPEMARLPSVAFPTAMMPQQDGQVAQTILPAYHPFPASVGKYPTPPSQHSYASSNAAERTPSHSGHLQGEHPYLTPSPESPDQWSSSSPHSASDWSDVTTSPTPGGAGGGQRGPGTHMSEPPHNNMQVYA

[6] = biological target: Pro-neuregulin-1, membrane-bound isoform (Homo sapiens) (UniProt Q02297); experiment: NRG1 binders on small-molecule microarrays, primary screen, psychiatric disease protein project, biochemical, small-molecule microarray, fluorescence 635/667 (AID 1075); conditions: NRG1 binding, 635 nm fluorescence, higher = more signal;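 also: score combines 667 nm spot fluorescence with signal to noise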
Sequence of Pro-neuregulin-1, membrane-bound isoform (Homo sapiens) (Q02297 whole entry, looked up, the tested form may be a part, canonical isoform): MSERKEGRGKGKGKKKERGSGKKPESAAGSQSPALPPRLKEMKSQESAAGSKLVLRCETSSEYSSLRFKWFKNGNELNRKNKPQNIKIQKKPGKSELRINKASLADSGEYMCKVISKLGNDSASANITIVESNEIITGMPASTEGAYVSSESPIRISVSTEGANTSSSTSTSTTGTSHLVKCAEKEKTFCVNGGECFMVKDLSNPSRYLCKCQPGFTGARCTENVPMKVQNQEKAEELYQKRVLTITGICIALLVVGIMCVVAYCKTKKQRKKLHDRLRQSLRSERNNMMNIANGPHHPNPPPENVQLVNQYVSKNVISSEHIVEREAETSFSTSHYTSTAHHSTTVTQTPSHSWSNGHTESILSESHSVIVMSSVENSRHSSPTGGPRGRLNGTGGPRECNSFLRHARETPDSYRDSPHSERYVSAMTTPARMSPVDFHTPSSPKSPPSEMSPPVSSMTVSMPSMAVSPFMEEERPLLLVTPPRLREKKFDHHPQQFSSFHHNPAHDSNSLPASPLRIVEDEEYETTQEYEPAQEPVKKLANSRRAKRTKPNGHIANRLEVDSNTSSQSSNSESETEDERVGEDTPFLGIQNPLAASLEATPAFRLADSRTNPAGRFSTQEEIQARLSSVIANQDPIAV

[7] = tested on: Neuregulin-1 EGF-like domain; experiment: binders of neuregulin-1 EGF-like domain, primary screen, biochemical, small-molecule microarray, 635 nm fluorescence (AID 1081); conditions: small-molecule microarray binding, higher = more signal;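 also: binding of the protein to compounds printed on small-molecule microarray slides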
[8] = FRG1 promoter luciferase signal modulators, primary screen, FRG1 inhibition for FSHD, cell-based, C2C12 myotubes, firefly/Renilla luciferase, luminescence (AID 1084); conditions: higher = more signal, called active from +8 up or from −8 down
[9] = binders of probe aFST on microarray, primary screen, stem cell growth factor project, biochemical, small-molecule microarray, fluorescence 635/667 (AID 1086); conditions: higher = more signal;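 also: score merges 667 nm fluorescence with signal-to-noise of each printed compound spot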
[10] = binders of probe aHhip on microarray, primary screen, stem cell growth factor project, biochemical, small-molecule microarray, fluorescence 635/667 (AID 1087); conditions: higher = more signal;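 also: score merges spot fluorescence at 667nm with spot signal to noise ratio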

Structure (SMILES): COC(=O)C(CC#Cc1ccc2c(c1)[C@]1(C(=O)N2)[C@H](c2ccccc2OCCO)N2[C@H](c3ccccc3)[C@H](c3ccccc3)OC(=O)[C@H]2[C@@H]1C(=O)O)C(=O)OC
- composite z-score [1]: 0.187
- composite z-score [2]: 0.856
- composite z-score [3]: 0.0876
- composite z-score [4]: 0.866
- composite z-score [5]: 0.275
- composite z-score [6]: 1.65
- composite z-score [7]: 1.32
- z-score [8]: -0.173 (inactive)
- composite z-score [9]: 0.411
- composite z-score [10]: 0.426

Structure (SMILES): CN1C(=O)C2C=CC(C(O)c3c(F)cccc3Cl)N(NC(=O)OC(C)(C)C)C2C1=O (stereo not given)
- composite z-score [1]: 0.171
- composite z-score [2]: 0.233
- composite z-score [3]: 0.0111
- composite z-score [4]: 1.11
- composite z-score [5]: 1.23
- composite z-score [6]: 1.49
- composite z-score [7]: 1.3
- z-score [8]: 0.636 (inactive)
- composite z-score [9]: 0.888
- composite z-score [10]: 0.0623

Structure (SMILES): CN1C(=O)C2C=CC(C(O)c3ccc(F)cc3)N(N(c3ccccc3)c3ccccc3)C2C1=O (stereo not given)
- composite z-score [1]: 0.5
- composite z-score [2]: -0.123
- composite z-score [3]: -0.0446
- composite z-score [4]: 0.122
- composite z-score [5]: 0.822
- composite z-score [6]: 1.28
- composite z-score [7]: 1.03
- z-score [8]: -0.368 (inactive)
- composite z-score [9]: 0.56
- composite z-score [10]: -0.107

Structure (SMILES): COc1cc(CO)cc(I)c1O[C@H]1C=C(C(=O)NCCO)C[C@@H](NC[C@@H]2CCCO2)[C@@H]1O
- composite z-score [1]: -0.281
- composite z-score [2]: 0.445
- composite z-score [3]: -0.085
- composite z-score [4]: 0.674
- composite z-score [5]: 0.041
- composite z-score [6]: 0.625
- composite z-score [7]: 1.09
- z-score [8]: -0.225 (inactive)
- composite z-score [9]: 0.59
- composite z-score [10]: -0.169

Structure (SMILES): CC=CC(O)C1C=CC2C(=O)N(C)C(=O)C2N1N(c1ccccc1)c1ccccc1 (stereo not given)
- composite z-score [1]: -0.108
- composite z-score [2]: 0.273
- composite z-score [3]: -0.0567
- composite z-score [4]: 0.367
- composite z-score [5]: 1.44
- composite z-score [6]: 0.837
- composite z-score [7]: 1.12
- z-score [8]: 0.621 (inactive)
- composite z-score [9]: -0.132
- composite z-score [10]: -0.201

Structure (SMILES): O=C(O)C1N=C(c2ccc(OCCCO)cc2)N(c2ccccc2)O1 (stereo not given)
- composite z-score [1]: 0.158
- composite z-score [2]: 0.0642
- composite z-score [3]: -0.0474
- composite z-score [4]: 0.499
- composite z-score [5]: 0.778
- composite z-score [6]: -0.145
- composite z-score [7]: 0.527
- z-score [8]: 2.09 (inactive)
- composite z-score [9]: -0.288
- composite z-score [10]: -0.136

Structure (SMILES): CCOC(=O)[C@H]1C/C=C/C[C@H](C(=O)OCC)C(=O)O[C@H]2[C@@H](OC)O[C@H](CO)[C@@H](OC(=O)c3ccc(Br)cc3)[C@@H]2OC1=O
- composite z-score [1]: 0.0086
- composite z-score [2]: 0.014
- composite z-score [3]: -0.0459
- composite z-score [4]: -0.0304
- composite z-score [5]: -0.0686
- composite z-score [6]: 0.132
- composite z-score [7]: 0.517
- z-score [8]: -0.0847 (inactive)
- composite z-score [9]: -0.0976
- composite z-score [10]: 0.0566

Structure (SMILES): CC[C@@H]1C=C(C(=O)O)[C@H](c2ccc(C)cc2)N1S(=O)(=O)c1ccc(C)cc1
- composite z-score [1]: -0.139
- composite z-score [2]: 0.719
- composite z-score [3]: -0.0246
- composite z-score [4]: -0.256
- composite z-score [5]: 1.1
- composite z-score [6]: 0.929
- composite z-score [7]: 1.29
- z-score [8]: -0.143 (inactive)
- composite z-score [9]: 0.593
- composite z-score [10]: 0.126

Structure (SMILES): C=CCC(OC(C)=O)[C@@H]1[C@@H](N(Cc2ccc(-c3ccccc3)cc2)C(=O)Cc2ccc(F)cc2)c2cc(OCCCO)ccc2N1C(=O)c1ccc2ccccc2c1 (stereo not given in full)
- composite z-score [1]: -0.313
- composite z-score [2]: 0.273
- composite z-score [3]: -0.0222
- composite z-score [4]: -0.0326
- composite z-score [5]: 0.166
- composite z-score [6]: -0.158
- composite z-score [7]: -0.31
- z-score [8]: 0.375 (inactive)
- composite z-score [9]: 0.0263
- composite z-score [10]: -0.226

Structure (SMILES): CN(C)CCCCCCNC(=O)[C@@H]1C[C@@H]2C(=O)N3CCC[C@H]3C(=O)N2[C@@H]1c1ccc(O)cc1
- composite z-score [1]: 0.675
- composite z-score [2]: 1.9
- composite z-score [3]: 0.0923
- composite z-score [4]: 1.18
- composite z-score [5]: 0.697
- composite z-score [6]: 0.543
- composite z-score [7]: 1.35
- z-score [8]: 1.53 (inactive)
- composite z-score [9]: 0.886
- composite z-score [10]: 0.124

Structure (SMILES): CC(=O)NCCCC[C@@H]1NC(=O)[C@H]2C[C@@H](C(=O)O)[C@@H](c3ccc(O)cc3)N2C1=O
- composite z-score [1]: -0.0025
- composite z-score [2]: 0.843
- composite z-score [3]: -0.0135
- composite z-score [4]: 0.607
- composite z-score [5]: 1.23
- composite z-score [6]: 1.1
- composite z-score [7]: 1.3
- z-score [8]: -0.316 (inactive)
- composite z-score [9]: 0.904
- composite z-score [10]: 0.213

Structure (SMILES): C=CCN(Cc1ccccc1)C(=O)C(c1cccs1)N(C(=O)/C=C\C(=O)O)c1ccc(CCOCCO)cc1 (stereo not given)
- composite z-score [1]: 0.146
- composite z-score [2]: -0.182
- composite z-score [3]: -0.176
- composite z-score [4]: -0.865
- composite z-score [5]: -1.84
- composite z-score [6]: 0.718
- composite z-score [7]: 0.0305
- z-score [8]: 0.988 (inactive)
- composite z-score [9]: -1.35
- composite z-score [10]: -0.134

Structure (SMILES): CC1CC/C=C\[C@H]2OC34C=CCN(Cn5nnc6ccccc65)C(=O)[C@H]3N(CCCCCO)C(=O)[C@@H]4C2C(=O)O1 (stereo not given in full)
- composite z-score [1]: -0.05
- composite z-score [2]: -0.67
- composite z-score [3]: -0.148
- composite z-score [4]: -0.499
- composite z-score [5]: -1.38
- composite z-score [6]: -0.917
- composite z-score [7]: -0.417
- z-score [8]: -0.373 (inactive)
- composite z-score [9]: -0.815
- composite z-score [10]: -0.251

Structure (SMILES): COCCOC(=O)N1C(=O)[C@@]2(c3cc(C#CC4=CCCCC4)ccc31)[C@H](C(N)=O)[C@H]1C(=O)O[C@H](c3ccccc3)[C@H](c3ccccc3)N1[C@@H]2c1ccc(O)cc1
- composite z-score [1]: -0.0926
- composite z-score [2]: 0.368
- composite z-score [3]: 0.0122
- composite z-score [4]: 0.683
- composite z-score [5]: 1.28
- composite z-score [6]: 0.758
- composite z-score [7]: 1.11
- z-score [8]: -0.95 (inactive)
- composite z-score [9]: 0.416
- composite z-score [10]: 0.0623

Structure (SMILES): O=C1C2C=CC(C(O)C=Cc3ccc([N+](=O)[O-])cc3)N(n3cnnc3)C2C(=O)N1Cc1ccccc1 (stereo not given)
- composite z-score [1]: 0.246
- composite z-score [2]: 1.31
- composite z-score [3]: 0.0575
- composite z-score [4]: 0.375
- composite z-score [5]: 1.27
- composite z-score [6]: 1.77
- composite z-score [7]: 1.19
- z-score [8]: 0.422 (inactive)
- composite z-score [9]: 1.09
- composite z-score [10]: -0.226

Structure (SMILES): CN1C(=O)C2C=CC(C(O)C=Cc3ccc([N+](=O)[O-])cc3)N(Nc3ccccc3)C2C1=O (stereo not given)
- composite z-score [1]: -0.283
- composite z-score [2]: 0.617
- composite z-score [3]: 0.0411
- composite z-score [4]: 0.497
- composite z-score [5]: 1.25
- composite z-score [6]: 1.59
- composite z-score [7]: 1.35
- z-score [8]: 2.12 (inactive)
- composite z-score [9]: 0.998
- composite z-score [10]: -0.132
